HepG2 viability – kills HepG2 cells in TGF-b inhibitor counter-screen | HepG2 CAGA-GFP viability, ATP luminescence, 18 h | 410,000 compounds, 0.76% hits | AID 588856 | Potency, µM (series often up to 46.1 µM), inactives show at the top dose activity change, negative = cytotoxicity, hits mostly cytotoxic; note: potency is the fitted concentration of half-maximal effect
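CellTiter-Glo luminescence gave cytotoxicity after 18 hours at 37 degrees C. The cells were HepG2 CAGA-GFP in 1% FBS DMEM, stimulated with 500 pg/mL TGF-beta after compound addition. %Activity was normalised to no-cell wells (complete cell-killing) and DMSO (no toxicity), and curves were fitted and classified.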
DRD3 antagonist – blocks the human D3 dopamine receptor. 360,000 compounds, 2.5% hits. D3R cells, DiscoveRx beta-arrestin luminescence, antagonist mode; active compounds read low. AID 652054. max response, negative = inhibition, %. P35462; in the data active = max response below about -50%; inconclusive = no clear call, values can overlap the other calls; note: % is set by controls: 0 for no effect and ±100 for the full control effect
Target sequence (P35462 whole entry, looked up): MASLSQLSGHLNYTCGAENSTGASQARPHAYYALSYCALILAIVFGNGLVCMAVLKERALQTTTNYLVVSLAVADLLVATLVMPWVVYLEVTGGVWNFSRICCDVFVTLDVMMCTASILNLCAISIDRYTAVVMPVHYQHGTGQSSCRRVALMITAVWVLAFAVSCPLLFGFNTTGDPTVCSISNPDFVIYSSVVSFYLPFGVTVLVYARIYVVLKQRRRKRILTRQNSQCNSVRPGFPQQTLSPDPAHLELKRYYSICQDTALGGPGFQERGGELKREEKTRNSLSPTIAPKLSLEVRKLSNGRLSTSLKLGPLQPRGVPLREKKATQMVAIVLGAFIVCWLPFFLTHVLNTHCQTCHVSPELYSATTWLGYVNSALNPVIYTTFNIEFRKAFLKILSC
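Cells plated overnight at 1500 cells/well, then exposed to library compounds with dopamine controls for 90 minutes at 37 degrees C. DiscoveRx reagent added for 30–60 minutes at room temperature; luminescence read, quantitative HTS format.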
TGFb SMAD3 inh – inhibitors of TGF-b signaling; HepG2 CAGA-GFP TGF-b/SMAD3 reporter, GFP fluorescence, 18 h; TGF-beta stimulated, 500 pg/mL final; Potency, µM (highest dose often 46.1 µM), without a hit: at the top dose activity, negative = inhibition, hits mostly inhibitors; 410,000 compounds, 1.2% hits; AID 588855; note: potency is the fitted concentration of half-maximal effect; % is set by controls: 0 for no effect and ±100 for the full control effect; nearly all actives have a fitted effect of over 65% in size
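Inhibition of TGF-beta-driven CAGA-GFP reporter expression in HEPG2 cells is measured by cellular GFP fluorescence after 18 h stimulation with 500 pg/mL recombinant TGF-beta in 1% FBS medium at 37 degrees C.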
ATXN2 expr inh – ATXN2 expression inhibition; HEK-293 ATXN2-luciferase reporter, luminescence, 24 h; Potency, µM (top dose mostly 57 µM), for the others: top-dose activity change, negative = inhibition, usual class: inhibitors; 360,000 compounds, 0.72% hits; AID 1745845; note: potency is the fitted concentration of half-maximal effect; % is set by controls: 0 for no effect and ±100 for the full control effect; nearly all actives have a fitted effect of over 55% in size
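ATXN2-luciferase reporter cells (luciferase flanked by upstream and downstream ATXN2 gene portions) were treated 24 h at 37 °C with compounds at up to 57 uM. SteadyGlo luminescence gave expression; GF-AFC fluorescence gave viability.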
D3 ag – activates the human D3 dopamine receptor; D3R DiscoveRx beta-arrestin cells, luminescence, 90 min; max activation, %; 410,000 compounds, 0.58% hits; AID 652048; in the data active = max activation above about 30%; note: 0% is about no effect
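Cells at 1500/well, incubated overnight, then treated with pinned compounds (dopamine as control) for 90 min at 37 degrees C. DiscoveRx reagent added for 30 - 60 minutes at room temperature; luminescence read.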
S2 tox – viability counter-screen for ATXN expression inhibitors; S2 cells (HEK-293 line with an ATXN2-luciferase reporter) viability, CellTiter-Fluor protease fluorescence, 24 h; Potency, µM (series often up to 56.7 µM), actives largely listed as cytotoxic; 400,000 compounds, 0.49% hits; note: potency is the fitted concentration of half-maximal effect; nearly all actives have a fitted effect of over 40% in size
Active calls of the source: *; i = inactive; ? = inconclusive; / = not tested or not shown; ! = not active in a repeat; [ ] = dose if it differs, or a comment. Hits are enriched below; roughly 4.8% of the tested compounds scored in any of these assays. Unless noted, calls come from the whole dose curve; as a rule, active = well fitted curve in the direction sought with a large enough effect; inconclusive = small, poorly fitted or top-dose-only effect, or another doubt; inactive = no such curve, though single readings can be large; an effect the other way counts as inactive or inconclusive.

SMILES	HepG2 viability	DRD3 antagonist	TGFb SMAD3 inh	ATXN2 expr inh	D3 ag	S2 tox
CCN1CCN(C(=O)/C=C/c2ccc(C(C)C)cc2)CC1	-2%	?	11%	14%	-20	i
O=C(NCC1Cc2cccc(-c3ncccn3)c2O1)C1CCCO1 (configuration not stated)	/	/	/	/	/	i
Oc1c(C(c2ccccc2)N2CCN(c3cccc(Cl)c3)CC2)sc2nc(-c3ccco3)nn12 (configuration not stated)	-89%	/	?	/	-8	/
C/C(=N\NC(=O)c1n[nH]c2c1CCC2)c1ccco1	-38%	-4	17%	?	12	i
C[C@@H]1COC(=O)[C@H](Cc2ccc(F)cc2)C/C=C\C[C@@H](CC(=O)NCCO)C(=O)N1	6%	10	5%	10%	37*	i
CCCCCn1c(=S)[nH]c2cc(C(=O)N3CCN(C(=O)OCC)CC3)ccc2c1=O	0%	-90*	4%	-4%	3	i
CC(C)(C)OC(=O)NCCCCCNC(=O)c1nc[nH]c1C(=O)NCCCCCNC(=O)OC(C)(C)C	-52%	91	?	22µM*	25	25µM*
Cc1cccnc1-c1cccc2c1OC(CNC(=O)Cc1c(C)noc1C)C2 (configuration not stated)	/	/	/	/	/	i
CC(=O)n1cc(N(C(=O)CCl)c2ccc(Cl)cc2)c2ccccc21	7.9µM*	-58*	?	/	-9	3.5µM*
Cc1cc(NCc2ccccn2)n2ncc(-c3ccc(Cl)cc3)c2n1	-49%	6	11µM*	-14%	11	?
CCOc1ccc(Cn2c(CNS(=O)(=O)c3cccs3)nc3cccnc32)cc1	-11%	/	-9%	/	8	/
COc1ccccc1NC(=S)NNC(=O)c1nn(C)c(C)c1Cl	-29%	-69*	6%	2%	-1	i
CCOC(=O)c1c(CSc2ccc(C)cc2)n(C)c2cc(Br)c(O)c(CN(C)C)c12	-52%	1	?	-38%	2	?
COc1ccc(/C=N/Nc2ncccc2[N+](=O)[O-])c(OC)c1	4%	-54*	9%	/	-3	i
CC(CNC(=O)c1cc2ccccn2n1)c1ccccc1 (configuration not stated)	-10%	/	-1%	32%	-7	i
COc1cc(NC(=O)CC[C@H]2O[C@@H](n3cnc4c(NC(=O)c5ccccc5)ncnc43)[C@H](O)[C@@H]2O)cc(OC)c1OC	-34%	-52*	15%	-8%	-10	i
Cc1ccc(NC(=O)COc2ccc(/C=N/NC(=O)CSCc3ccccc3)cc2)cc1	-27%	19	-1%	0%	-23	i
CCC(C)NCCOCCOc1ccc(Cl)cc1Br (configuration not stated)	13%	-83*	-24%	-28%	-21	i
Cc1cccc(C(=O)NCCN2CCCC2)c1	1%	-66*	0%	-31%	-6	i
Nc1cc(C(F)(F)F)ccc1S	/	/	/	-18%	/	i
Cc1ccc(Cl)cc1-c1cc(C(=O)NCc2ccc(C(F)(F)F)cc2)[nH]n1	-27%	-54*	?	?	-11	?
Fc1ccc(NC(=S)NC2CC3CCCC(C2)N3Cc2cccs2)cc1 (configuration not stated)	0%	-54*	20%	-10%[11.3 µM]	-16	i
CC(O)(c1ccc(F)c(F)c1)c1nc(-c2ccc(F)c(Cl)c2)cs1 (configuration not stated)	-105%	-4	?	-26%	-8	i
Cc1cc(C)cc(NC(=O)C2CCCN(c3cnccn3)C2)c1 (configuration not stated)	0%	/	0%	/	6	/
COc1cc(=O)n2c(c1C(=O)NC(C)c1ccco1)CCN(Cc1ccccc1C(F)(F)F)CC2 (configuration not stated)	/	/	/	/	/	i
SMILES	HepG2 viability	DRD3 antagonist	TGFb SMAD3 inh	ATXN2 expr inh	D3 ag	S2 tox
Cc1ccc(NC(=O)CN2CCN(c3ccccn3)CC2)cc1S(=O)(=O)N(C)C	-2%	70	0%	-6%	62*	i
Cc1ccc(Cn2ccsc2=NC(=O)CCl)cc1	-113%	0	?	?	7	0.79µM*
Cc1ccc(-n2c(O)c(/C=N/n3cnnc3)c3ccccc3c2=O)cc1	-6%	-109*!	-15%	-2%	7	/
COc1ccc(CS(=O)(=O)/C(Cl)=C(/Cl)C(=O)Nc2ccc(OC)nc2)cc1	-107%	-51*	?	13µM*	-17	?
O=S(=O)(c1ccc(Br)cc1)c1nc(-c2ccco2)oc1SCc1ccccc1Cl	-13%	/	2%	-8%	-5	i
Cc1ccc(C)c(Cn2c(SCC(=O)N(C)Cc3ccccc3)nc3ccccc32)c1	-7%	/	?	?	-6	?
Cc1oc(-c2cccc(Cl)c2)nc1CSc1nc2c(c(=O)[nH]1)CCC2	-29%	165	-17%	1%	8	i
CCOC(=O)COc1ccc2c(C)c(CCN(CC)CC)c(=O)oc2c1	/	/	/	/	6	i
O=C(O)c1ccc(N=Cc2c(O)ccc3oc4c(c23)CCCC4)cc1	-22%	-16	?	/	-14	i
Cc1cc(C)nc(SCc2cc(=O)c(OC(=O)c3cccc([N+](=O)[O-])c3)co2)n1	6%	68	0%	-2%	111*	i
COc1cc(O)c(C(CCN2CCCC(C)C2)c2ccc3c(c2)OCO3)c(OC)c1 (configuration not stated)	-26%	-68*	?	-7%	-49	?
O=C(NC(c1ccc(Cl)cc1)c1ccsc1)C1CCN(Cc2cccc(Cl)c2)CC1 (configuration not stated)	-49%	-50*	?	?	-18	?
O=C(CN1C(=O)c2ccccc2S1(=O)=O)c1ccc(Cl)cc1Cl	-7%	-29	-5%	2µM*	-5	i
CCOC(=O)c1ccc(Nc2nc(=O)c3cccnc3s2)cc1	-14%	-70*	15%	108%	3	i
O=S(=O)(NCc1csc(-c2ccccc2)n1)c1ccccc1	-9%	/	/	/	-10	/
Cc1ccc2cc(CN(C(=O)c3cccc(Cl)c3)c3ccccc3)c(=O)[nH]c2c1	3%	/	6%	8%	-1	i
CNc1c(Br)cc(/C=C2\C=C(C(O)c3cc(Br)c(NC)c(Br)c3)c3ccccc32)cc1Br (configuration not stated)	-16%	/	-6%	/	/	/

Assay outcomes (PubChem BioAssay)
